These results are taken from PubChem BioAssay (NCI).

Structures are written as SMILES. Compounds without any hit were thinned out: in the full panel of roughly 79,000, 15% have a hit. Unmarked numbers belong to inactive results. Active and inactive are the calls of the source. Rule as the data show it: active = growth inhibition above about 70%; inactive = the rest.

Test [1] in a line: NCI Yeast Anticancer Drug Screen. Data for the rad50 strain (AID 155).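 Also: 0% = growth of vehicle-only cultures of the same strain.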 Particulars: S. cerevisiae rad50 strain growth inhibition, active compounds read high. Summed up:
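Readout: growth inhibition relative to vehicle-treated cultures. Compound exposure was carried out in a genetically defined yeast strain deficient in DNA damage repair.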

Test [2] can be described thus: NCI Yeast Anticancer Drug Screen. Data for the mec2-1 strain (AID 157). The settings on record: S. cerevisiae mec2-1 strain, active compounds read high. In a few lines: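 Cells of the genetically defined mec2-1 yeast strain are incubated with test compound. Inhibition of growth is calculated against vehicle-treated controls.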
A short description of test [3]: NCI Yeast Anticancer Drug Screen. Data for the sgs1 mgt1 strain (AID 161).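 Also: 0% = growth of cultures given vehicle only.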 The settings on record: S. cerevisiae sgs1 mgt1 strain, active compounds read high. Summed up:
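Mutant yeast exposed to compound; growth scored against vehicle-only wells.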

Test [4] can be described thus: NCI Yeast Anticancer Drug Screen. Data for the cln2 rad14 strain (AID 165).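 Also: 0% = growth equal to vehicle treated cultures.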 Particulars: S. cerevisiae cln2 rad14 strain, active compounds read high. In a few lines:
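The screen exposed genetically defined yeast (cln2 rad14) to test compounds and scored growth inhibition relative to vehicle-treated controls.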

The nature of test [5]: NCI Yeast Anticancer Drug Screen. Data for the bub3 strain (AID 167). The settings on record: S. cerevisiae bub3 mutant strain, active compounds read high. Summed up:
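Readout: yeast growth inhibition, expressed relative to vehicle-only wells. The test organism is a mutant strain from a panel with lesions in DNA repair or checkpoint genes.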

Test [6] in a line: NCI Yeast Anticancer Drug Screen. Data for the mlh1 rad18 strain (AID 175). The settings on record: S. cerevisiae mlh1 rad18 strain growth inhibition, active compounds read high. In a few lines: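 Compound-treated yeast growth, normalised to vehicle controls. Strain bears defined DNA repair mutations.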
Setting [7] is: at 5.0 µM (retest, dose inferred, filed as 0.5).
Setting [8] is: at 50.0 µM (retest, dose inferred, filed as 5.0).

`Nc1ccc2c(c1)S(=O)(=O)c1cc(O)ccc1O2`: the growth inhibition in test [1] (setting [7]) is 23%; in test [1] (setting [8]), 18%; in test [1] (at 50.0 µM) it was 32.9%; in test [2] (setting [7]), 10%; in test [2] (setting [8]), 20%; in test [2] (at 50.0 µM), -26.8%. The growth inhibition in test [3] (setting [7]) was 13%; in test [3] (setting [8]), 25%; in test [3] (at 50.0 µM) it was -22.6%; in test [4] (setting [7]) it was 11%; in test [4] (setting [8]), 24%; in test [4] (at 50.0 µM), -4.55%. For the same compound, the growth inhibition in test [5] (setting [7]) was 21%; in test [5] (setting [8]), 28%; in test [5] (at 50.0 µM), -15.2%; in test [6] (setting [7]), 8%; in test [6] (setting [8]), 5%; in test [6] (at 50.0 µM), -71%.
In the case of `Clc1ccc(CN2COc3c(ccc4cccnc34)C2)c(Cl)c1`, the growth inhibition in test [1] (setting [7]) was 2%; in test [1] (setting [8]) it was 91% (active); in test [1] (at 50.0 µM), 98.1% (active); in test [2] (setting [7]) it was 2%; in test [2] (setting [8]), 67%; in test [2] (at 50.0 µM) it was 98.9% (active). Moreover, the growth inhibition in test [3] (setting [7]) was 4%; in test [3] (setting [8]), 98% (active); in test [3] (at 50.0 µM) it was 99% (active); in test [4] (setting [7]), -9%; in test [4] (setting [8]) it was 98% (active); in test [4] (at 50.0 µM) it was 97.7% (active). In addition, the growth inhibition was -6% in test [5] (setting [7]); 99% (active) in test [5] (setting [8]); 99% (active) in test [5] (at 50.0 µM); 3% in test [6] (setting [7]); 98% (active) in test [6] (setting [8]); 99.1% (active) in test [6] (at 50.0 µM).
As for `O=C(c1ccc(Br)cc1)C1N=NCC1c1ccccc1` (centres undefined), the growth inhibition is 1% in test [1] (setting [7]); 36% in test [1] (setting [8]); -4.75% in test [1] (at 50.0 µM); 9% in test [2] (setting [7]); 52% in test [2] (setting [8]); 64.7% in test [2] (at 50.0 µM). In addition, the growth inhibition was 4% in test [3] (setting [7]); -14% in test [3] (setting [8]); 64.7% in test [3] (at 50.0 µM); 6% in test [4] (setting [7]); 65% in test [4] (setting [8]); 12.8% in test [4] (at 50.0 µM). Further, the growth inhibition in test [5] (setting [7]) was 0%; in test [5] (setting [8]) it was 59%; in test [5] (at 50.0 µM), 86.3% (active); in test [6] (setting [7]) it was -4%; in test [6] (setting [8]), 64%; in test [6] (at 50.0 µM), 80.2% (active).
With `C/C(=N\Nc1ccccn1)c1ccccn1`, the growth inhibition was 47% in test [1] (setting [7]); 98% (active) in test [1] (setting [8]); 98.8% (active) in test [1] (at 50.0 µM); 61% in test [2] (setting [7]); 99% (active) in test [2] (setting [8]); 98.7% (active) in test [2] (at 50.0 µM). Besides, the growth inhibition is 57% in test [3] (setting [7]); 98% (active) in test [3] (setting [8]); 99% (active) in test [3] (at 50.0 µM); 56% in test [4] (setting [7]); 99% (active) in test [4] (setting [8]); 97.3% (active) in test [4] (at 50.0 µM). Also, the growth inhibition is 53% in test [5] (setting [7]); 98% (active) in test [5] (setting [8]); 49.9% in test [5] (at 50.0 µM); 60% in test [6] (setting [7]); 98% (active) in test [6] (setting [8]); 98.5% (active) in test [6] (at 50.0 µM).
Turning to `O=C(O)c1nnsc1-c1ccc(-c2snnc2C(=O)O)cc1`, the growth inhibition is 2% in test [1] (setting [7]); 14% in test [1] (setting [8]); 22% in test [1] (at 50.0 µM); -2% in test [2] (setting [7]); 18% in test [2] (setting [8]); 23.1% in test [2] (at 50.0 µM). Also, the growth inhibition in test [3] (setting [7]) is -4%; in test [3] (setting [8]), 30%; in test [3] (at 50.0 µM) it was -6.3%; in test [4] (setting [7]), 21%; in test [4] (setting [8]), 0%; in test [4] (at 50.0 µM) it was 39.3%. The growth inhibition in test [5] (setting [7]) was 25%; in test [5] (setting [8]), 6%; in test [5] (at 50.0 µM) it was 35.1%; in test [6] (setting [7]) it was 7%; in test [6] (setting [8]), 9%; in test [6] (at 50.0 µM), 3.3%.
With `CC(C)=CC[P+](CCCCCC[P+](CC=C(C)C)(c1ccccc1)c1ccccc1)(c1ccccc1)c1ccccc1`, the growth inhibition in test [1] (setting [7]) is -4%; in test [1] (setting [8]) it was 9%; in test [1] (at 50.0 µM), 31.6%; in test [2] (setting [7]), -1%; in test [2] (setting [8]), 9%; in test [2] (at 50.0 µM), 40.8%. For the same compound, the growth inhibition is -3% in test [3] (setting [7]); 27% in test [3] (setting [8]); 59.5% in test [3] (at 50.0 µM); -5% in test [4] (setting [7]); 16% in test [4] (setting [8]); 4.75% in test [4] (at 50.0 µM). Besides, the growth inhibition in test [5] (setting [7]) is -3%; in test [5] (setting [8]), 15%; in test [5] (at 50.0 µM) it was 48.3%; in test [6] (setting [7]) it was -1%; in test [6] (setting [8]), 27%; in test [6] (at 50.0 µM), 89.2% (active).
Take `COc1ccc(N2C(=O)C(=O)N(c3ccccc3[N+](=O)[O-])C2=S)cc1`: the growth inhibition in test [1] (setting [7]) was 16%; in test [1] (setting [8]), 99% (active); in test [1] (at 50.0 µM), 86.3% (active); in test [2] (setting [7]), -10%; in test [2] (setting [8]), 96% (active); in test [2] (at 50.0 µM), 90% (active). Moreover, the growth inhibition is 7% in test [3] (setting [7]); 98% (active) in test [3] (setting [8]); 86.2% (active) in test [3] (at 50.0 µM); 16% in test [4] (setting [7]); 94% (active) in test [4] (setting [8]); 72.2% (active) in test [4] (at 50.0 µM). For the same compound, the growth inhibition is 7% in test [5] (setting [7]); 98% (active) in test [5] (setting [8]); 78.2% (active) in test [5] (at 50.0 µM); 3% in test [6] (setting [7]); 98% (active) in test [6] (setting [8]); 83.9% (active) in test [6] (at 50.0 µM).
With `O=S(=O)(CC(Br)c1ccccc1)CC(Br)c1ccccc1` (centres undefined), the growth inhibition was -3% in test [1] (setting [7]); -1% in test [1] (setting [8]); 50.2% in test [1] (at 50.0 µM); 19% in test [2] (setting [7]); 41% in test [2] (setting [8]); 43% in test [2] (at 50.0 µM). The growth inhibition was -4% in test [3] (setting [7]); 0% in test [3] (setting [8]); 80.9% (active) in test [3] (at 50.0 µM); -3% in test [4] (setting [7]); 6% in test [4] (setting [8]); 40% in test [4] (at 50.0 µM). The growth inhibition was 4% in test [5] (setting [7]); 42% in test [5] (setting [8]); 63.2% in test [5] (at 50.0 µM); -3% in test [6] (setting [7]); 13% in test [6] (setting [8]); 46.6% in test [6] (at 50.0 µM).
